Compound activity (PubChem BioAssay)
This is a sample that favours compounds with a hit; in the whole collection about 12% have one here.
BAZ2B inh: BAZ2B (human) inhibition | Q9UIF8 | AlphaScreen BAZ2B-H3K14Ac peptide displacement | Potency, µM (titrated, usually from 114 µM), inactives show at the top dose activity change, negative = inhibition, most hits filed as inhibitors | 360,000 compounds, 4.4% hits; also: % is scaled to controls: 0 for no effect and ±100 for the full control effect; nearly all actives have a fitted effect of over 60% in size
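AlphaScreen displacement: compounds (up to 110uM) incubated 30 min at room temperature with a preformed 50 nM BAZ2B/50 nM biotinylated H3K14Ac peptide complex in PBS pH 7.4 with Tween-20. Donor and acceptor beads at 10 ug/mL final added, 20 min light-protected before reading.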
HP1b binding inh: inhibitors of HP1-beta chromodomain binding to methylated histone tails; Potency, µM (titrated, usually from 114 µM), without a hit: at the highest dose activity change, negative = inhibition, hits mostly inhibitors; AlphaScreen HP1-beta / biotin-H3K9me3 peptide binding; P83916; 390,000 compounds, 0.56% hits; also: nearly all actives have a fitted effect of over 70% in size
Target sequence (P83916 whole entry, looked up): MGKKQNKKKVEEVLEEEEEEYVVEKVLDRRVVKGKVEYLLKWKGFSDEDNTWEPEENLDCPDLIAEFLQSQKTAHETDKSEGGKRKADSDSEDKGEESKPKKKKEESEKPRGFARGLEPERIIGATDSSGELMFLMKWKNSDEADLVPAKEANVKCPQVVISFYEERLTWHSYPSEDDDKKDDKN
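HP1-beta protein (50 nM final) preincubated 30 min at room temperature with biotinylated H3(1-18)K9me3 peptide (50 nM) in PBS pH 7.4, 0.01% Tween-20, then compound added for 30 min. AlphaScreen streptavidin donor/nickel chelate acceptor beads (10 ug/mL final), 30 min dark, luminescence read.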
Sfp inh: inhibitors of Bacillus subtilis Sfp phosphopantetheinyl transferase; Q9F4F7; Biochemical Sfp PPTase activity, qHTS; Potency, µM, for inactives: largest response in the series, negative = inhibition, most hits filed as inhibitors; 310,000 compounds, 3.5% hits;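 also: the enzyme is Sfp with the accession as filed and its product quenches rhodamine fluorescence; 0% = enzyme reaction without inhibitor and -100% = no enzyme wells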
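Reaction rates are the 30-min fluorescence difference (ex 525, em 598 nm) in wells containing 15 nM Sfp, 5 uM rhodamine-CoA and 12.5 uM BHQ-2-YbbR at pH 7.6 with 10 mM MgCl2.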
JMJD2A Tudor: JMJD2A Tudor domain (human) inhibition. O75164. AlphaScreen JMJD2A-Tudor / H3K4me3 peptide binding. Potency, µM (highest dose often 114 µM), for the others: top-dose activity change, negative = inhibition, actives largely listed as inhibitors. 390,000 compounds, 4.4% hits; also: % is scaled to controls: 0 for no effect and ±100 for the full control effect; nearly all actives have a fitted effect of over 50% in size
G9a block: blocks human histone lysine methyltransferase G9a; Q96KQ7; G9a H3K9 monomethylation, AlphaScreen, 2 h; Potency, µM (doses to about 102 µM), for the others: top-dose activity, negative = inhibition, usual class: inhibitors; 350,000 compounds, 8.8% hits; also: % is scaled to controls: 0 for no effect and ±100 for the full control effect; nearly all actives have a fitted effect of over 75% in size
Target sequence (Q96KQ7 913-1193 limits assumed): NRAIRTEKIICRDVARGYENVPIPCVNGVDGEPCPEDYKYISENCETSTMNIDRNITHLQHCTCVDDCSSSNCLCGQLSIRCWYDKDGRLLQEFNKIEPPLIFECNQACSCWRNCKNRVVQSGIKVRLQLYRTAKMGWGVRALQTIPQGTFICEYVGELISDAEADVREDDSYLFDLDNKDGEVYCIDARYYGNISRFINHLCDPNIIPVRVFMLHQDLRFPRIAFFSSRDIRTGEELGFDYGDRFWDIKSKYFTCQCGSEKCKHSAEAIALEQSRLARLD
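G9a (20 nM) was preincubated 15 min with compound, then reacted 2 h at room temperature with 500 nM biotin-H3K9 peptide and 20 µM SAM. Monomethyl-H3K9 detected by AlphaScreen using anti-H3K9me1 antibody.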
Starred values were filed as active, the others as inactive; u = inconclusive; x = no result shown; ! = not active in a repeat; [ ] = remark or other dose. Calls follow the shape of the dose curve; as a rule, active = well fitted curve in the direction sought with a large enough effect; inconclusive = small, poorly fitted or top-dose-only effect, or another doubt; inactive = no such curve, though single readings can be large; an effect the other way counts as inactive or inconclusive. Potency is read from the fitted curve at half-maximal effect.

SMILES | BAZ2B inh | HP1b binding inh | Sfp inh | JMJD2A Tudor | G9a block
Cc1ccc(/C(O)=C2\C(=O)C(=O)N(Cc3cccnc3)C2c2ccccc2[N+](=O)[O-])cc1 (configuration not stated) | -22% | 3% | u | -27% | 56µM*
COc1ccc(N2CCN(C(=O)c3ccc4c(c3)CC(c3ccccc3)OC4=O)CC2)cc1 (configuration not stated) | 40µM* | -13% | x | u | 10µM*
O=C1CCCc2c1cc(-c1ccccc1)n2-c1ccccc1 | 25µM* | u | 14% | 40µM* | 45µM*
COc1ccc2c(c1)c(/C=N/Nc1nc3ccccc3[nH]1)c(C)n2C | 28µM* | -11% | 11µM* | u | x
COc1ccccc1CC(NC(C)=O)C(=O)NC1CCN(C(=O)Nc2ccc(F)cc2)CC1 (configuration not stated) | -14% | 33% | 19% | 2% | -6%
CCOc1ccc(C2C(C#N)=C(N)N(N(C)C)C3=C2C(=O)CC(C)(C)C3)cc1 (configuration not stated) | -2% | 30% | 10% | -3% | 35µM*
CCOc1ccccc1NC(=O)C1CCN(S(=O)(=O)c2cccc3nonc23)CC1 | 5% | 21% | x | -14% | -7%[59 µM]
O=C1Nc2ccc(C(=O)O)c(O)c2C1=O | x | -1% | x | 56µM* | x
COc1cccc(C(c2sc3nc(-c4ccco4)nn3c2O)N2CCC(C)CC2)c1 (configuration not stated) | u | -7% | x | -27% | 18µM*
Nc1nonc1-c1nc2ccccc2n1Cc1c(Cl)cccc1Cl | 1% | 49% | x | -5% | 25%[59 µM]
O=C(C[C@@H]1C/C=C\C[C@H](Cc2ccc(F)cc2)C(=O)OCCNC1=O)N[C@H](CO)Cc1ccccc1 | x | 60% | x | -10% | x
c1ccc(-c2ccccc2OCCCN2CCCC2)cc1 | u | u | -62% | 8.9µM* | 10µM*
COc1cccc(CNC(=O)CSC(=S)N2CCCC2)c1 | 0% | 3% | x | -11% | -45%
CC1=NN(C(N)=S)C(=O)C1N=Nc1ccccc1O (configuration not stated) | 50µM* | 47% | 10% | 56µM* | x
COCc1nnc(NC(=O)CCS(=O)(=O)c2ccccc2)s1 | u | u | u | -9% | 45µM*
COc1ccc(-c2oc3ncn4nc(COc5cccc(C)c5C)nc4c3c2-c2ccc(OC)cc2)cc1 | -34% | 25% | x | -3% | -17%[59 µM]
CCC(C)NCCCCOc1cc(C)cc(C(C)C)c1 (configuration not stated) | u | u | -39% | 8.9µM* | 11µM*
CCc1ccc2oc(C(=O)NCc3ccccc3)cc(=O)c2c1 | 4% | 60% | x | 3% | 2%[59 µM]
CCOc1ccc2nc(N3CCCC(C(=O)Nc4ccc(OC)cc4)C3)sc2c1 (configuration not stated) | 6% | 44% | x | 8% | 6%[59 µM]
O=C(CCc1ccccc1)Nc1ccc(S(=O)(=O)NC2=NCCCCC2)cc1 | x | 22%[57 µM] | x | -20% | x
CC1(C)C2CCC(C2)C1(C)NC(=O)CNCc1cccs1 (configuration not stated) | x | u | 89µM* | 25µM* | 11µM*
CC(C)(C)c1ccc2c(c1)OC(C(=O)N/N=C\c1ccc(-c3cccc(C(=O)O)c3)o1)CO2 (configuration not stated) | 50µM* | 3% | 50µM* | -25% | 40µM*
CCOC(=O)C1(CCOc2ccccc2)CCN(Cc2ccncc2)CC1 | u | 18%[57 µM] | 45µM* | -20% | x
COCCN1C(=O)N[C@@H](c2cccc(C(F)(F)F)c2)C(C(C)=O)=C1C | x | x | -1% | x | x
COC(=O)c1ccc(OC(=O)c2ccncc2)cc1O | -4% | 55% | 5% | -15% | u
SMILES | BAZ2B inh | HP1b binding inh | Sfp inh | JMJD2A Tudor | G9a block
Nc1n[nH]c(-c2ccc(F)cc2)n1 | u | 19% | -4% | u | 45µM*
S=C1NC2(CCCC2)Nc2ccccc21 | u | 49% | -67% | -13% | 11µM*
CC(=O)c1ccc(N2CCN(C(=O)c3ccccc3SCC(=O)NCc3ccco3)CC2)c(F)c1 | x | 5% | x | -29% | x
CCN(CC)c1ccc(NC(=O)C2CCCC2)cc1 | u | -19% | -2% | u | 45µM*
COc1ccc(CNC(=O)CSc2ncc(S(=O)(=O)c3ccc(C)c(Cl)c3)c(=O)[nH]2)cc1 | 2% | 22%[57 µM] | x | 2% | 5%[59 µM]
COc1cc(-c2ccc3ncnc(NCc4ccc(C)o4)c3c2)cc(OC)c1OC | x | x | x | 50µM* | x
O=S(=O)(c1ccc2ccccc2c1)N1CCN(c2ccc(O)cc2)CC1 | x | u | x | 35µM* | x
COc1c(Cl)cccc1NC(=O)c1c(NC(=O)Cc2ccccc2)sc2c1CCCC2 | x | x | x | -10% | x
O=C1C(=O)c2ncccc2-c2cccnc21 | x | x | 0.63µM* | x | -118%[2.33 µM]
COc1c(O)cc2c(c1O)[C@@H]1O[C@H](CO)[C@@H](O)[C@H](O)[C@H]1OC2=O | -1% | 44% | 18% | 3% | 9%[2.33 µM]
COc1ccc(C(=S)N2CCOCC2)cc1OC(=O)c1ccccc1 | -38% | u | 56µM* | -35% | 10µM*
COc1cc(NCCCNC(C)C)c2nccc(C)c2c1 | x | 10% | x | -33% | x
CC1CCCN(CCCOc2ccc(Br)cc2Cl)C1 (configuration not stated) | u | u | -21% | 1.1µM* | 20µM*
N#Cc1c(-c2ccco2)c2c([nH]c1=S)CCCC2 | 1% | -22% | 4.5µM* | 28µM* | u
CN(C(=O)c1cccc(N2C(=O)C3CC=CCC3C2=O)c1)C1CCCCC1 (configuration not stated) | -10% | 13% | -11% | -19% | 50µM*
CCOC(=O)c1ccc2ncc(C(=O)OCC)c(NCCN3CCOCC3)c2c1 | -26% | 43% | 7% | -11% | 0%
COc1ccc(N2CCN(C(=O)c3cc(C4CC4)nn3-c3ccccc3)CC2)cc1 | 45µM* | u | x | 50µM* | u
O=C(N/N=C/C=C\c1ccco1)c1cccs1 | 45µM* | 7% | 22µM* | -23% | u
CCCCCNc1nc2c(-c3ccccc3)nnn2c2ccccc12 | -2% | 37% | x | -10% | 11%[59 µM]
CC1CC2C3CCC4=CC(=O)C=C[C@@]4(C)[C@]3(F)C(O)C[C@]2(C)[C@]1(O)C(=O)CO (some centres not stated) | x | x | 6% | x | -2%[2.33 µM]
CCN(Cc1ccccc1)c1ccc(/C=C(\C#N)c2ccccn2)cc1 | 8% | 188% | u | 114% | 50µM*
O=S(=O)(Nc1ccc(N2CCOCC2)cc1)c1ccc2ccccc2c1 | u | -23% | -10% | u | 40µM*
CC(C)(C)OC(=O)N(Cc1ccccc1)Cc1ccc(OCc2cccc(NC(=O)C3CC3)c2)cc1 | x | 34% | x | -22% | x
O=C(COC(=O)CNS(=O)(=O)c1cccc(F)c1)NCCc1ccccc1 | 2% | 47% | x | 9% | -12%
c1ccc(Sc2cccc3ccccc23)c(CNC2=NCCN2)c1 | u | -21% | -20% | 32µM* | 16µM*
